FLuc modulator – counter-screen for miR-21 project: firefly luciferase inhibitors or activators | P08659 | purified FLuc, Km substrates, luminescence inhibition | Potency, µM (doses to about 57.5 µM), without a hit: at the top dose activity change, negative = inhibition, actives largely listed as inhibitors | actives 6.9% (n = 360,000) | AID 588342;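 note: plate controls were vehicle for no effect and reference inhibitor for full effect; nearly all actives have a fitted effect of over 55% in size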
Target sequence (P08659 whole entry, looked up): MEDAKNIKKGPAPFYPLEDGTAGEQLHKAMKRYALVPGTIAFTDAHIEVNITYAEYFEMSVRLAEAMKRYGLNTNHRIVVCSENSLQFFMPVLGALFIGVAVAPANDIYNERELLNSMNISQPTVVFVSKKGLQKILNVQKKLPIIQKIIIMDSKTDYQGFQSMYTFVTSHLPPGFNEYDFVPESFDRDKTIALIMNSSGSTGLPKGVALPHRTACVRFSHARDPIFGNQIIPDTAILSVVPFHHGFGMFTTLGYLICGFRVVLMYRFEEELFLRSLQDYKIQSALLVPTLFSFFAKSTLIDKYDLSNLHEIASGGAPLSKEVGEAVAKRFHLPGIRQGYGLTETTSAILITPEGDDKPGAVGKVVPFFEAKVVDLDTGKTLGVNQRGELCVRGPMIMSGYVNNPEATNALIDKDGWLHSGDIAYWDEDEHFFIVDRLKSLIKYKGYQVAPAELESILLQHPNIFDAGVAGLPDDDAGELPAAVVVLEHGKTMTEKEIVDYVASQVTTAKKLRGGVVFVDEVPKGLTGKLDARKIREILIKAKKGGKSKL
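Purified P. pyralis luciferase, 10 nM final, with Km-level 10 uM D-luciferin and 10 uM ATP in 50 mM Tris acetate pH 7.5, 10 mM Mg acetate, 0.01% Tween-20, 0.05% BSA; 6-point qHTS titration about 60 µM downward; luminescence read.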
Luc counter – Kinase-Glo luciferase inhibition (counter-screen) | Q27757 | Kinase-Glo luciferase, ATP luminescence, 8 min | Potency, µM (titrated, usually from 38.3 µM), inactives show at the highest dose activity change, negative = inhibition, hits mostly inhibitors | actives 0.28% (n = 200,000) | AID 1379; note: % is set by controls: 0 for no effect and ±100 for the full control effect; nearly all actives have a fitted effect of over 60% in size
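Recombinant Kinase-Glo luciferase, 10 uM ATP (linear range), luciferin; imidazole pH 7.2 / KCl / MgCl2 / Tween / BSA buffer; 8 min RT; luminescence.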
Rab9 prom act – activates the Rab9 promoter; actives 2.8% (n = 320,000); Huh7 Rab9 promoter-luciferase reporter, luminescence, 24 h; AID 485297; Potency, µM (series often up to 9.22 µM), inactives show at the top dose activation, negative = inhibition, hits mostly activators; note: % of control where 0% means no effect; nearly all actives have a fitted effect of over 60% in size
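Cell-based reporter: Huh7 stable for Rab9 promoter-driven luciferase, plated in reduced-serum medium with 10% FBS at 1500 cells/well, compound-treated 24 h at 37 °C, luminescence read after 10 min reagent.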
SMN2 splice up – increases expression of the SMN2 splice variant | actives 2.8% (n = 210,000) | AID 1458 | Potency, µM (highest dose often 46.1 µM), for inactives: at the highest dose activity change, positive = activation, most hits filed as activators | HEK293 SMN2-luciferase splicing reporter, luminescence, 30-36 h; note: % of control where 0% means no effect; nearly all actives have a fitted effect of over 55% in size
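qHTS luciferase splicing reporter: luminescence rises when SMN2 exon 7 is included in transfected HEK293 cells. Compound exposure lasted 30-36 h at 37C, with 4.5 mM final sodium butyrate as control, followed by a ONE-Glo read.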
NPC1 promoter act – activates the NPC1 promoter; actives 2.4% (n = 320,000); Huh7 NPC1 promoter luciferase reporter, 24 h; Potency, µM (top dose mostly 9.22 µM), for the others: at the highest dose activation, usual class: activators; note: % of control where 0% means no effect; nearly all actives have a fitted effect of over 60% in size
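In 1536-well qHTS, Huh7 cells harboring an NPC1 promoter–luciferase construct received compound for 24 h; activation was quantified by luminescence following luciferase reagent addition.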
ELG1 genotoxic – genotoxicity induction in ELG1-luciferase HEK293T cells. HEK293T ELG1-luciferase reporter, luminescence, 16 h. Potency, µM (series often up to 46 µM), inactives show at the highest dose activity change, positive = activation, hits mostly activators. actives 1.3% (n = 330,000). AID 504466; note: % of control where 0% means no effect; nearly all actives have a fitted effect of over 60% in size
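ELG1-luciferase HEK293T cells, 2,000/well; compound pinned in; 16 hr, 37 °C, 5% CO2; ONE-Glo, 30 min RT; luminescence on CCD imager.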
The depositor's hits bear a star; ? = inconclusive; · = no result shown; [ ] = dose if it differs, or a comment. Sampled rows, rich in hits. Any-hit rate of the full collection: about 7.5%. Calls come from the whole dose curve; as a rule, active = well fitted curve in the direction sought with a large enough effect; inconclusive = small, poorly fitted or top-dose-only effect, or another doubt; inactive = no such curve, though single readings can be large; an effect the other way counts as inactive or inconclusive. Potency is the fitted concentration of half-maximal effect.

SMILES	FLuc modulator	Luc counter	Rab9 prom act	SMN2 splice up	NPC1 promoter act	ELG1 genotoxic
C=CCNC(=O)/C(C#N)=C/c1ccccc1Cl	?	0%	1%	-1%	-1%	8%
COc1ccc(CNc2ccc(C(=O)O)cc2)cc1	7.6µM*	2%	23%	1%	25%	4%
O=C1NC(=Nc2cccnc2)S/C1=C\c1cccc(F)c1	30µM*	·	7%	·	-1%	3%
COc1ccc(CNC(=O)Cn2ccc3cc(S(=O)(=O)N4CCCCC4)ccc32)c(OC)c1	-6%	·	·	·	·	·
COc1ccc(NC(=O)c2nc3ccccc3s2)cc1	1.1µM*	8.9µM*	1.6µM*	?	3.5µM*	1.3µM*
Cc1c(C(=O)N2CCN(C(=O)c3ccccc3)CC2)oc2ccc(F)cc12	5%	·	2%	·	-6%	-1%
COC(=O)c1ccccc1NC(=O)Nc1nnc(N2CCCCC2C)s1 (stereo not drawn)	4%	1%	-2%	3%	1%	1%
NC(=S)NNC(=O)c1cccc(Br)c1	5%	0%	-4%	24%	-6%	0%
Cc1cc(C)c(S(=O)(=O)c2ccccc2)c(OC(=O)c2cc(F)c(F)cc2Cl)n1	-14%	-1%	-1%	-10%	-4%	-2%
O=C1CC(c2nnc(Cc3ccc(F)cc3)o2)CN1c1ccccc1 (stereo not drawn)	-1%	·	·	-4%	·	·
COC(=O)c1ccc(N/C=C\C(=O)c2ccc3c(c2)OCO3)cc1	?	-7%	?	·	?	18%
Cc1cc(/C=C/c2ccc3cc(N(C)C)ccc3[n+]2C)c(C)n1-c1ccccc1	·	-18%	·	-95%	·	·
COc1ccc(CNC(=O)CN(C(=O)CCC(=O)Nc2nccs2)c2cccc(C)c2)cc1	2%	·	-4%	·	-3%	16%
COc1ccccc1-n1cnnc1SCC(=O)c1cc(C)n(Cc2cccs2)c1C	19µM*	-5%	13%	1%	16%	14%
COCC(=O)N1CCC2(CCN(Cc3nccs3)CC2)CC1	·	0%	·	-14%	·	·
CCOC(=O)c1ccccc1NC(=O)c1ccc2c(Cl)c3c(nc2c1)CCC3	5.4µM*	·	·	8%	·	·
CCCCOc1ccc(C(=O)N=c2sccn2C)cc1OC	12µM*	·	2.8µM*	·	3.5µM*	?
Cc1cccc(NC(=O)/C(C#N)=C/c2ccccc2O)n1	0.6µM*	·	4µM*	·	3.5µM*	16µM*
Cc1ccc(C(=O)O/N=C(\N)Cc2cccs2)cc1[N+](=O)[O-]	0%	·	3.2µM*	·	2.2µM*	?
Cc1ccc(NC(=S)N2CCN(Cc3ccccc3)CC2)c(C)c1	?	1%	1%	-3%	0%	-2%
COc1cc(OC)cc(C(=O)N[C@H](C(=O)NC2=NCCS2)C(C)C)c1	·	·	·	·	·	-1%
CSc1ccc(C2Nc3cccc4cccc(c34)N2)cc1	21µM*	·	20%	·	?	-2%
COc1ccc(NC(=O)/C(=C\c2ccc(OC)c(OC)c2)NC(=O)c2ccco2)cc1	-1%	·	-3%	·	-1%	-1%
O=C(NC1=NC2CCCCC2N1)c1ccccc1 (stereo not drawn)	1.5µM*	?	0.32µM*	15%	0.4µM*	0.58µM*
Cc1cc(C(=O)COC(=O)c2cc(Cl)c(O)c(Cl)c2)c(C)n1C	17µM*	·	9%	·	1%	8%
SMILES	FLuc modulator	Luc counter	Rab9 prom act	SMN2 splice up	NPC1 promoter act	ELG1 genotoxic
CCOC(=O)c1cc(-c2ccc(C)cc2)nc2nc(SC)[nH]c(=O)c12	4.8µM*	-1%	-1%	6%	-2%	-1%
O=C1N=C(c2ccccc2)S/C1=C\c1cccs1	3.8µM*	-12%	19%	3%	24%	?
NS(=O)(=O)c1ccc(NC(=O)CSc2nnc(-c3ccc(O)cc3)o2)cc1	?	·	7%	·	-3%	5%
CCN1CCN(Cc2ccc(NC(=O)Nc3ccc(SC)cc3)cc2)CC1	17µM*	2%	?	?	29%	?
O=C1C(C=Nc2ccccc2O)=C(O)c2ccccc21	?	10µM*	?	35µM*	?	17%
O=C(CSc1nc(O)c(Cc2ccccc2)c(=O)[nH]1)Nc1nnc(SCc2ccccc2)s1	11µM*	·	11%	·	-5%	2%
CCCNC(=O)CCc1c(C)nc2nc(CNC(=O)c3ccccc3)nn2c1C	-2%	·	·	-6%	·	·
CCn1cc(C(=O)Nc2ccc(C(C)C)cc2)c2cc(OC)c(OC)cc2c1=O	2%	·	·	-17%	·	·
S=C(Nc1ccccc1Cl)N(Cc1ccccc1)Cc1cccnc1	1%	-2%	-14%	-19%	-5%	9%
O=C(O)/C=C/c1cn(-c2ccccc2)nc1-c1cc2ccccc2o1	15µM*	·	0%	·	-2%	4%
COc1ccc(/C=C/c2nc3cc(-c4ccccc4)ccc3o2)cc1O	9.5µM*	1%	5%	-91%	1%	-1%
O=c1c2c(nc3cc(-c4ccc(F)cc4)[nH]n13)CCCC2	1.5µM*	-28%	0.45µM*	?	?	2.3µM*
Cc1ccc2nc(-c3cccc(NC(=O)c4ccc(Br)o4)c3)oc2c1	2.7µM*	·	·	16%	·	·
COc1ccc(NC(=O)N2CCc3nc(COc4ccccc4)c4c(c3C2)CO[C@@H](C)C4)cc1	·	0%[7.66 µM]	·	3%[9.22 µM]	·	·
CCOCCCNC(=S)Nc1ccc(S(N)(=O)=O)cc1	2%	-3%	0%	?	-4%	-1%
O=c1c2sccc2n(Cc2cccc(F)c2)c(=O)n1-c1ccc(F)cc1	4%	0%	-1%	-11%	1%	-1%
C=CCOc1ccc(C2c3c(oc4ccccc4c3=O)C(=O)N2CCCN2CCOCC2)cc1 (stereo not drawn)	4%	0%	0%	4%	-3%	7%
COc1cccc(/C=N/Nc2ncnc3scc(-c4ccccc4)c23)c1O	21µM*	0%	-26%	-75%	-9%	-3%
COc1cccc(NC(=O)c2ccc(NC(C)=O)cc2)c1	?	-2%	?	-4%	18%	?
Cc1ccc(C)c(NC(=O)Cn2c(=O)nc(-c3ccccc3)c3ccccc32)c1	-9%	·	·	·	·	·
O=S(=O)(Nc1ccc(-c2ccc3nncn3n2)cc1)c1cccc(F)c1	2%	·	0%	·	-3%	0%
CC(=O)N(C)c1nnc(-c2ccccn2)s1	?	-13%	15%	20µM*	27%	?
Cc1[nH]c2ccccc2c1C(=O)COC(=O)C1CCC(=O)N1 (stereo not drawn)	4%	-3%	1%	8%	2%	0%
